The values below come from PubChem BioAssay (Tox21).

Inconclusive results are not listed. A call without a number means that no potency is given here. Activity calls are given as the source filed them. Unless noted, calls follow the shape of the full dose curve.

In the first test the target is D(2) dopamine receptor (Homo sapiens) (UniProt P14416). The test is described as follows: Dopamine D2 receptor (DRD2) small molecule agonists, cell-based qHTS assay (AID 1963594). Also: nearly all actives have a fitted effect of over 35% in size. The following applies: HEK293-DRD2 cAMP HTRF, agonist mode, 30 min; series mostly up to 92.4 µM. The procedure, abridged: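 HEK293 cells stably expressing human DRD2, pre-treated with PDE inhibitor Ro20-1724 (0.1 mM final) and compound 10 min at room temperature, then stimulated with NKH477 (200nM […]) for 30 min. cAMP read by HTRF (665/620 nm).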
Chain of D(2) dopamine receptor (Homo sapiens) (P14416 whole entry, looked up): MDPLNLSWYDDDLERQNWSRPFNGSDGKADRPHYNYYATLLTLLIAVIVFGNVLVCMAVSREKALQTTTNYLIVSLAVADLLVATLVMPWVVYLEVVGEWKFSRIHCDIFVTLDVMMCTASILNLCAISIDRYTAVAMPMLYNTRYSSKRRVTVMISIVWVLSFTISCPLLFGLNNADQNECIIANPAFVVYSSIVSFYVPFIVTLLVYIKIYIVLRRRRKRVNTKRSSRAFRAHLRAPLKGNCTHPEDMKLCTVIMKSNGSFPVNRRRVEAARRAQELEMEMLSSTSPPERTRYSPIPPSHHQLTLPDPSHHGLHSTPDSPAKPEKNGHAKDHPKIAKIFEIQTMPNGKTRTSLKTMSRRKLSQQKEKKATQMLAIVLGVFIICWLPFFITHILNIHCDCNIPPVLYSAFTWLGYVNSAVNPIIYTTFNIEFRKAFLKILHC
(In qHTS, concentration-response curves come from the screen itself.)
Regarding `CC(=O)c1ccc(Cl)c(Cl)c1Cl`, the Potency result was “inactive”.
The same measure, in the same setting: with `O=C(O)CCC(=O)c1ccc(-c2ccccc2)cc1` the entry was “inactive”; with `CCCCCCCCOC(C)=O`, “inactive”; with `O=C(Nc1ccc2c(O)c(N=Nc3ccc(N=Nc4ccc(S(=O)(=O)O)cc4)cc3)c(S(=O)(=O)O)cc2c1)c1ccccc1`, “inactive”.
Same read-out and setting: with `CC(C)(C)C(=O)/C=C/c1ccc(Cl)cc1` the entry was “inactive”.
Still for that read-out and setting: with `OCC(O)[C@@H](O)[C@H](O)[C@H](O)CO[C@H]1O[C@H](CO)[C@@H](O)[C@H](O)[C@H]1O` (stereo not given in full) the entry was “inactive”; with `C[C@@H](CN1CC(=O)NC(=O)C1)N1CC(=O)NC(=O)C1`, “inactive”; with `Cc1ccsc1C(=CCCN1CCC[C@@H](C(=O)O)C1)c1sccc1C`, “inactive”.
As for `CCCCCCCCCCC(=O)O`, the Potency entry is “inactive”.
Turning to `CCOc1nc2cccc(C(=O)O)c2n1Cc1ccc(-c2ccccc2-c2nn[nH]n2)cc1`, the Potency result is “inactive”.
Take `CCCc1nc2c(C)cc(-c3nc4ccccc4n3C)cc2n1Cc1ccc(-c2ccccc2C(=O)O)cc1`: the Potency entry was “inactive”.
The same measure, in the same setting: as for `CCOCCOCCOC(C)=O`, the entry is “inactive”; as for `CO[Si](C)(OC)c1ccccc1`, “inactive”.
The same measure, in the same setting: with `Cc1ccc(N(CC2=NCCN2)c2cccc(O)c2)cc1` the entry was “inactive”; with `COC(=O)c1ccccc1Cl`, “inactive”.
On the same count and under the same terms, with `CNS(=O)(=O)Cc1ccc2[nH]cc(CCN(C)C)c2c1` the entry was “inactive”.
As to `CCCCCCCCCC#N`, the Potency result was “inactive”.
The same measure, in the same setting: as for `CCOC(=O)CCCCCCCCC(=O)OCC`, the entry is “inactive”.
Still for that read-out and setting: as for `COc1cccc(O)c1`, the entry is “inactive”; as for `CC[C@H]1OC(=O)[C@H](C)[C@@H](O[C@H]2C[C@@](C)(OC)[C@@H](O)[C@H](C)O2)[C@H](C)[C@@H](O[C@@H]2O[C@H](C)C[C@H](N(C)C)[C@H]2O)[C@](C)(OC)C[C@@H](C)C(=O)[C@H](C)[C@@H](O)[C@]1(C)O`, “inactive”.
For `[O-][n+]1cccc(CO)c1`, the Potency entry is “inactive”.
Consider `CC1OCCC1=O` (stereo not given), for which the Potency result is “inactive”.
Same read-out and setting: as for `CC(C)=CCC/C(C)=C/CC/C(C)=C/CO`, the entry is “inactive”.
The same measure, in the same setting: as for `COCCOCC(OC)OC`, the entry is “inactive”; as for `ClC(Cl)(Br)Br`, “inactive”.
Same read-out and setting: as for `CCC(=O)c1cccc(Cl)c1`, the entry is “inactive”; as for `CN(C)CCOC1=Cc2ccccc2Sc2ccc(Cl)cc21`, “inactive”; as for `O=C1CCCc2c(O)cccc21`, “inactive”.
In the case of `C=CC(=O)O`, the Potency entry was “inactive”.
On the same count and under the same terms, as for `Cc1c(C)c2c(c(C)c1O)CC[C@@](C)(CCC[C@H](C)CCC[C@H](C)CCCC(C)C)O2`, the entry is “inactive”; as for `OC[C@@H](O)C(O)[C@@H](O)CO` (stereo not given in full), “inactive”.
Same read-out and setting: with `C[C@H](CCC(=O)O)[C@H]1CC[C@H]2[C@@H]3[C@H](O)C[C@@H]4C[C@H](O)CC[C@]4(C)[C@H]3C[C@H](O)[C@]12C` the entry was “inactive”; with `Cc1ccco1`, “inactive”; with `CN(C)c1ccc(C(c2ccccc2)c2ccc(N(C)C)cc2)cc1`, “inactive”.

For a further test the target is unchanged. The test is described as follows: Dopamine D2 receptor (DRD2) small molecule antagonists, cell-based qHTS assay (AID 1963595; active = well fitted inhibition curve with a large enough effect in the signal ratio in the repeat runs, with a control signal flat; the % refers to the signal ratio). As to conditions: HEK293-DRD2 cAMP HTRF antagonist mode; series mostly up to 92.4 µM. The gist of the method: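 Cells were plated and grown for 24 h at 37 °C. Ro20-1724 (0.1 mM final) went in first, then compound for 10 min. NKH477 (200 nM) with quinpirole (12 nM) followed for 30 min at RT, then HTRF detection reagents for 1 h.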
In the case of `CC(=O)c1ccc(Cl)c(Cl)c1Cl`, the Potency result was “inactive”.
On the same count and under the same terms, as for `O=C(O)CCC(=O)c1ccc(-c2ccccc2)cc1`, the entry is “inactive”; as for `CCCCCCCCOC(C)=O`, “inactive”; as for `O=C(Nc1ccc2c(O)c(N=Nc3ccc(N=Nc4ccc(S(=O)(=O)O)cc4)cc3)c(S(=O)(=O)O)cc2c1)c1ccccc1`, “inactive”.
The same measure, in the same setting: as for `C[C@@H](CN1CC(=O)NC(=O)C1)N1CC(=O)NC(=O)C1`, the entry is “inactive”.
Same read-out and setting: as for `Cc1ccsc1C(=CCCN1CCC[C@@H](C(=O)O)C1)c1sccc1C`, the entry is “inactive”; as for `CCCCCCCCCCC(=O)O`, “inactive”.
Consider `CCOc1nc2cccc(C(=O)O)c2n1Cc1ccc(-c2ccccc2-c2nn[nH]n2)cc1`, for which the Potency entry is “inactive”.
On the same count and under the same terms, with `CCCc1nc2c(C)cc(-c3nc4ccccc4n3C)cc2n1Cc1ccc(-c2ccccc2C(=O)O)cc1` the entry was “inactive”; with `CCOCCOCCOC(C)=O`, “inactive”.
The same measure, in the same setting: with `CO[Si](C)(OC)c1ccccc1` the entry was “inactive”.
Still for that read-out and setting: with `CNS(=O)(=O)Cc1ccc2[nH]cc(CCN(C)C)c2c1` the entry was “inactive”; with `CCCCCCCCCC#N`, “inactive”.
As to `CCOC(=O)CCCCCCCCC(=O)OCC`, the Potency entry is “inactive”.
As for `COc1cccc(O)c1`, the Potency result was “inactive”.
`CC[C@H]1OC(=O)[C@H](C)[C@@H](O[C@H]2C[C@@](C)(OC)[C@@H](O)[C@H](C)O2)[C@H](C)[C@@H](O[C@@H]2O[C@H](C)C[C@H](N(C)C)[C@H]2O)[C@](C)(OC)C[C@@H](C)C(=O)[C@H](C)[C@@H](O)[C@]1(C)O`: the Potency entry is “inactive”.
The same measure, in the same setting: with `[O-][n+]1cccc(CO)c1` the entry was “inactive”; with `CC1OCCC1=O` (stereo not given), “inactive”.
On to `O=[N+]([O-])c1cc(Cl)c(Cl)c(Cl)c1Cl`, for which the Potency entry was “inactive”.
On the same count and under the same terms, as for `COCCOCC(OC)OC`, the entry is “inactive”; as for `ClC(Cl)(Br)Br`, “inactive”; as for `N[C@H]1CN(c2c(F)cc3c(=O)c(C(=O)O)cn(C4C[C@H]4F)c3c2Cl)CC12CC2` (stereo not given in full), “inactive”.
Consider `CC(C)(C)NC[C@H](O)COc1cccc2c1CCCC2=O`, for which the Potency entry was “inactive”.
The same measure, in the same setting: as for `COc1cc2nc(Cl)nc(N)c2cc1OC`, the entry is “inactive”.
As to `O=C1CCCc2c(O)cccc21`, the Potency entry was “inactive”.
Still for that read-out and setting: with `C=CC(=O)O` the entry was “inactive”; with `Cc1c(C)c2c(c(C)c1O)CC[C@@](C)(CCC[C@H](C)CCC[C@H](C)CCCC(C)C)O2`, “inactive”.
On the same count and under the same terms, as for `OC[C@@H](O)C(O)[C@@H](O)CO` (stereo not given in full), the entry is “inactive”; as for `C[C@H](CCC(=O)O)[C@H]1CC[C@H]2[C@@H]3[C@H](O)C[C@@H]4C[C@H](O)CC[C@]4(C)[C@H]3C[C@H](O)[C@]12C`, “inactive”; as for `Cc1ccco1`, “inactive”.
As for `CCCCOC(=O)C(C)Oc1ccc(Oc2ccc(C(F)(F)F)cn2)cc1` (stereo not given), the Potency result was “inactive”.
